Screening results: PubChem BioAssay, Sanford-Burnham Center for Chemical Genomics
Only some compounds are listed: those with a hit (about 1.1% of all), similar ones and a draw of the others.
aDG glyco up: alpha-DG glycosylation activation | AID 624168 | 0.22% of 360,000 active | activation, % at 10 µM | Pro5-aDG cells, alpha-DG glycosylation AlphaScreen (IIH6); 0% Pro5, 100% B10-LARGE cell signal;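 active = activation of at least 8% versus controls, or a plate z-score of at least 8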;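 also: Pro5 are CHO cells carrying HIG-tagged alpha-DG that lacks glycosylation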
NPR2 activator: GC-B (human) receptor activation | HEK293-GC-B cells, CNP EC30, cGMP TR-FRET; 0% at EC30 CNP, 100% saturating CNP | activation, % at 10 µM | 0.11% of 370,000 active | P20594;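 active = activation at 10 µM reaching about 35% in either raw or pattern-adjusted values, limit read from the data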
FAS TE block: FAS thioesterase (human) inhibition. AID 602261. recombinant FAS-TE, OMFH fluorogenic substrate, fluorescence endpoint. inhibition, % at 15 µM. 0.67% of 360,000 active;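 active = compounds whose normalised, plate-corrected inhibition of enzyme fluorescence in the single-dose primary screen is 50% or more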;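 also: 0% = DMSO with enzyme and 100% = substrate without enzyme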
NPR1 activator: GC-A (human) enzyme activation; P16066; HEK293 GC-A cells, cGMP TR-FRET, EC30 ANP; 0% at EC30 ANP, 100% saturating ANP; activation, % at 10 µM; 0.14% of 370,000 active; AID 1671463; in the data active = activation above about 40%
FAS-TE inh conf: FAS thioesterase (human) inhibition, confirmation | shares compounds with FAS TE block | recombinant FAS-TE, OMFH fluorogenic substrate, fluorescence | 45% of 2,300 active | inhibition, % at 15 µM;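 active = compounds inhibiting the enzyme by at least 50% at 15 µM in any one of the replicates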;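 also: 0% = enzyme with DMSO only and 100% = wells lacking enzyme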
* marks the source's active call; other numbers are inactive results; . = not tested or not shown.

SMILES	aDG glyco up	NPR2 activator	FAS TE block	NPR1 activator	FAS-TE inh conf
O=C(NCc1cn(-c2ccccc2)nc1-c1ccccc1)c1cccc([N+](=O)[O-])c1	0.0	-1.4	51.1*	-5.6	30.9
CC(C)C[C@H]1COc2cc(Br)ccc2S(=O)(=O)N1Cc1cn(Cc2ccc(Br)cc2)nn1	.	-2.3	.	1.7	.
O=C(CSc1nc2ccccc2nc1N1CCCC1)N1CCN(C(c2ccccc2)c2ccccc2)CC1	.	3.2	.	-4.3	.
COc1cc2c(cc1OC)[C@@H](NC(=O)c1ccncc1)[C@H](C)[C@H]2c1ccccc1	.	-4.0	.	1.1	.
N#CC1(NC(=O)COC(=O)c2cc([N+](=O)[O-])ccc2N2CCOCC2)CCCCC1	-0.1	0.3	68.1*	0.5	80.2*
Cc1nn(-c2ccccc2)c(C)c1/C=N\NC(=O)CSc1nc2ccccc2n1Cc1ccc(Cl)cc1	.	-5.9	.	-1.9	.
O=C(CCc1ccccc1)N[C@H]1[C@@H](OC(=O)c2ccco2)CCC[C@]12C(=O)N(Cc1ccccc1)c1ccccc12	.	-6.9	.	-3.6	.
COc1ccc(CC(=O)Oc2ccc(C(C)(C)C)cc2)cc1S(=O)(=O)N1CCOCC1	-0.2	9.3	59.8*	2.0	14.9
CN(C)CCNc1nc2sc3c(c2c(=O)n1CCc1ccccc1)CCCCC3	0.3	-1.8	59.8*	-0.3	56.1*
COCCSc1nnc(NC(=O)c2ccc([N+](=O)[O-])cc2)s1	0.0	-4.8	3.3	3.6	.
CS(=O)(=O)N1CCN(c2ccc(NC(=O)c3ccc(-c4ccc(Cl)cc4)o3)cc2)CC1	-0.2	3.0	-6.4	-7.4	.
CC1=C(C(=O)Nc2ccccc2)C(c2ccco2)C(C#N)=C(SCC(=O)Nc2cccc(C)c2C)N1 (stereo not drawn)	0.2	-2.1	7.8	-1.7	.
Cc1ccc(C2NC(c3ccc(C)cc3)C([N+](=O)[O-])C(C)(C)C2[N+](=O)[O-])cc1 (stereo not drawn)	0.1	-2.1	60.5*	-4.2	37.5
O=c1oc(-c2ccco2)nc2sc3c(c12)CCCC3	0.3	-8.7	65.8*	-6.4	23.7
O=C(c1nn2c(C(F)(F)F)cc(-c3cccs3)nc2c1Br)N1CCCc2ccccc21	-0.3	-2.7	58.7*	0.7	13.0
Cc1c(Cl)ccc2c1NC(=O)[C@]21N[C@@H](Cc2ccccc2)[C@H]2C(=O)N(c3ccc(F)cc3)C(=O)[C@H]21	2.8	8.8	76.3*	1.6	19.8
COc1ccc(-c2nnc(SCC(=O)N/N=C(\C)c3ccc(-c4ccccc4)cc3)n2-c2ccc(C)cc2)cc1	.	-7.5	.	-3.3	.
CC(=O)NCCNC(=O)c1ccc(Sc2ccccc2)c([N+](=O)[O-])c1	-0.2	2.5	7.4	-0.1	.
COc1cc(C(NC(=O)C(F)(F)F)C2CCCC=C2c2ccccc2)cc(OC)c1OC (stereo not drawn)	.	-22.5	.	-18.1	.
COc1ccc(C(=O)NCCc2ccccc2)cc1[N+](=O)[O-]	0.0	8.5	12.5	1.3	.
Cc1ccc2c(c1)C1CS(=O)(=O)N(C3CCCC3)CN1C2 (stereo not drawn)	.	2.0	.	-1.2	.
O=C(NCCc1cccc(Cl)c1)c1ccc(Cl)c([N+](=O)[O-])c1	0.5	18.0	71.9*	26.1	50.3*
Cc1onc(-c2ccccc2)c1C(=O)n1nnc2ccccc21	-0.2	4.5	52.3*	14.9	51.3*
CCS(=O)(=O)c1nc(S(=O)(=O)c2ccc(C)cc2)c(NCCCN2CCCC2=O)s1	-0.2	-0.3	-1.6	-1.7	.
CC1(C)CC2CC(C)(CN2S(=O)(=O)c2ccc(C(=O)Nc3cc(S(=O)(=O)N4CCOCC4)ccc3Cl)cc2)C1 (stereo not drawn)	0.4	2.6	76.4*	-3.3	22.9
SMILES	aDG glyco up	NPR2 activator	FAS TE block	NPR1 activator	FAS-TE inh conf
O=[N+]([O-])c1ccc(NC(=S)NCCc2ccc(Cl)cc2)cc1	-0.5	17.2	50.9*	7.8	37.2
CCn1c(=S)sc2c(=O)n(CC(=O)NC(C)CCc3ccccc3)c(C)nc21 (stereo not drawn)	0.0	-1.3	79.1*	0.5	74.4*
C/C=C/C=N/NC(=O)CN(c1ccc(Br)cc1)S(=O)(=O)c1ccccc1	-0.1	-0.1	58.5*	-4.7	72.3*
Cc1ccc(O)c(N=Nc2ccc(S(=O)(=O)N3CCOCC3)cc2)c1	-0.1	-3.7	26.8	-2.0	.
O=C(Cc1ccccc1)N1CCC(Oc2cccnc2)CC1	.	-6.8	.	3.2	.
CC(C)(C)C(=O)Nc1ccc(C(=O)N/N=C/c2ccccc2OC(=O)c2ccccc2)cc1	0.4	-0.6	29.4	-0.5	.
C[C@@H]1ON(C)[C@H]2C[C@H]3c4[nH]c5cccc(Br)c5c4CCN3C(=O)[C@@H]12	.	-9.2	.	-7.7	.
O=C(O)CC(NC(=O)CCC1CCCCC1)c1cc([N+](=O)[O-])ccc1Cl (stereo not drawn)	0.0	2.7	60.3*	-5.3	67.3*
Cc1cc(NC(=O)COC(=O)c2cc([N+](=O)[O-])ccc2N2CCOCC2)ccc1Br	0.4	-2.3	78.7*	-2.5	80.1*
COc1ccc2c(c1)c(CC(=O)Nc1ccc(C(C)=O)cc1)c(C)n2C(=O)c1ccc(Cl)cc1	0.1	0.9	54.1*	0.1	29.5
Cc1ccc(-c2nc3ccc(Cl)cn3c2Cc2cccc(F)c2)cc1	-0.1	15.0	13.7	11.7	.
Cc1cc(C)c(C#N)c(N2CCN(CCOc3ccc(Cl)cc3)CC2)n1	-0.3	-0.3	50.1*	2.4	33.4
CCCNC(=O)c1ccc(N2CCC3(CC2)CC(c2cccc(Br)c2)=NO3)c(NC(=O)c2c(Cl)cccc2Cl)c1	0.2	-4.9	54.3*	-1.3	16.0
COc1cc2c(cc1NC(=O)CSc1nnc(-c3cccnc3)n1-c1ccc(Br)cc1)oc1ccccc12	.	-2.4	.	-5.6	.
CC1Cc2cc(/C=C3/SC(=S)NC3=O)ccc2O1 (stereo not drawn)	0.0	-13.7	18.1	2.3	.
O=C(O)COc1ccc2nsnc2c1Cl	-0.3	-22.0	-12.8	-13.3	.
CC(=O)c1cccc(-c2ccnc3c2CC(C(=O)Nc2ccc(F)c(Cl)c2)O3)c1 (stereo not drawn)	0.6	11.6	60.5*	2.3	58.0*
CC(C)(C)OC(=O)N1CCC(N[C@@H](Cc2c[nH]c3ccccc23)C(=O)NCCc2c[nH]c3ccccc23)(C(=O)NC2CCCCC2)CC1	.	-4.5	.	-1.4	.
O=C1N=c2ccc([N+](=O)[O-])cc2=C1c1sc(=O)[nH]c1O	0.3	-2.8	56.5*	-3.7	65.5*
